PubChem BioAssay (NCI)
This is part of a sample that, as a whole, favours compounds with a hit. Of some 79,000 tested, about 15% had one in any assay. Activity calls are given as the source filed them. Cut-off read from the data, not from the text of the source: active = growth inhibition above about 70%; inactive = the rest.

What was measured:
[1] = NCI Yeast Anticancer Drug Screen. Data for the wt1 strain (AID 149);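 note: 0% = growth of vehicle-treated wt1 cultures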; conditions: S. cerevisiae wt1 strain (SPY 50644) growth inhibition, hits give high values
Outline: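 The wt1 strain was treated with compounds, and growth was compared with vehicle-treated cultures to give inhibition.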

[2] = NCI Yeast Anticancer Drug Screen. Data for the rad50EPP+ strain (AID 151);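 note: 0% = growth of vehicle-treated control cultures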; conditions: S. cerevisiae rad50 mutant strain, hits give high values
Outline: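 Measured: growth inhibition of rad50EPP+ yeast. Reference: vehicle-treated controls. Screen uses strains with defined genetic alterations in DNA damage repair or cell cycle control.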

[3] = NCI Yeast Anticancer Drug Screen. Data for the rad50 strain (AID 155);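 note: 0% = growth of vehicle-only cultures of the same strain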; conditions: S. cerevisiae rad50 strain growth inhibition, hits give high values
Outline: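 Cells are treated with compound, grown, and their growth is then scored against vehicle-only cultures of the same repair-deficient yeast strain.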

[4] = NCI Yeast Anticancer Drug Screen. Data for the mec2-1 strain (AID 157); conditions: S. cerevisiae mec2-1 strain, hits give high values
Outline: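 Compounds were applied to mec2-1 yeast cells. Their growth was then compared with that of vehicle-treated cultures to give growth inhibition.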

[5] = NCI Yeast Anticancer Drug Screen. Data for the rad14 strain (AID 159);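 note: 0% = growth of vehicle-treated control cultures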; conditions: S. cerevisiae rad14 strain growth inhibition, hits give high values
Outline: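 Readout: yeast growth inhibition, referenced to vehicle-only cultures. Strain bears a defined alteration in DNA damage repair.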

[6] = NCI Yeast Anticancer Drug Screen. Data for the sgs1 mgt1 strain (AID 161);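 note: 0% = growth of cultures given vehicle only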; conditions: S. cerevisiae sgs1 mgt1 strain, hits give high values
Outline: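 This yeast growth screen uses a strain with defined DNA-repair lesions; compound-treated growth is compared with vehicle-treated growth.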

[7] = NCI Yeast Anticancer Drug Screen. Data for the CLN2oe strain (AID 163);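 note: 0% = growth of vehicle-only control cultures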; conditions: S. cerevisiae CLN2oe strain, hits give high values
Outline: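 Cells of an engineered yeast line with disturbed cell-cycle regulation are treated with compound. Inhibition of growth is then calculated relative to the vehicle-treated reference.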

[8] = NCI Yeast Anticancer Drug Screen. Data for the cln2 rad14 strain (AID 165);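 note: 0% = growth equal to vehicle treated cultures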; conditions: S. cerevisiae cln2 rad14 strain, hits give high values
Outline: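 Strain: cln2 rad14 yeast, altered in cell cycle control and DNA damage repair. Read-out: growth inhibition vs vehicle.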

[9] = NCI Yeast Anticancer Drug Screen. Data for the bub3 strain (AID 167); conditions: S. cerevisiae bub3 mutant strain, hits give high values
Outline: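 Part of a panel of yeast mutants defective in DNA damage repair or cell cycle regulation. Each strain is grown with compound, and inhibition is calculated relative to solvent-treated cultures.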

[10] = NCI Yeast Anticancer Drug Screen. Data for the wt2 strain (AID 169);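 note: 0% = growth of vehicle-treated yeast cultures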; conditions: S. cerevisiae wt2 strain growth inhibition, hits give high values
Outline: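 Growth of compound-treated yeast is measured and expressed as inhibition relative to vehicle-only controls.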

[11] = NCI Yeast Anticancer Drug Screen. Data for the mlh1 strain (AID 171);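 note: 0% = growth of vehicle-treated control cultures of the same strain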; conditions: S. cerevisiae mlh1 strain growth inhibition, hits give high values
Outline: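 Test agents were incubated with yeast bearing a defined DNA damage repair or cell cycle control alteration; values are growth inhibition normalised to vehicle-treated cultures.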

[12] = NCI Yeast Anticancer Drug Screen. Data for the sgs1 strain (AID 173);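 note: 0% = growth of vehicle-only control cultures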; conditions: S. cerevisiae sgs1 mutant, hits give high values
Outline: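 Strain with an altered DNA repair or cell cycle pathway exposed to compound. Growth then measured. Value = inhibition versus vehicle control.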

[13] = NCI Yeast Anticancer Drug Screen. Data for the mlh1 rad18 strain (AID 175); conditions: S. cerevisiae mlh1 rad18 strain growth inhibition, hits give high values
Outline: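 A repair-deficient yeast strain is exposed to test compound, and growth is scored relative to vehicle-treated controls.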

[14] = NCI Yeast Anticancer Drug Screen. Data for the rad18 strain (AID 177); conditions: S. cerevisiae rad18 mutant growth inhibition, hits give high values
Outline: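 DNA-repair-defective yeast; compound treatment; growth inhibition scored against vehicle.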

[15] = NCI Yeast Anticancer Drug Screen. Data for the mgt1 strain (AID 153); conditions: S. cerevisiae mgt1 mutant growth inhibition, hits give high values
Outline: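 Compounds were applied to mgt1 mutant yeast, and growth was then compared against vehicle-treated control cultures to give percent inhibition.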

[16] = at 5.0 µM (retest, dose inferred, filed as 0.5)
[17] = at 50.0 µM (retest, dose inferred, filed as 5.0)

Measured: growth inhibition

COc1ccc(SCc2cc(OC)ccc2OC)cc1
active: [9]; [17] 73%
inactive: [1]; at 1.2 µM -4% | [1]; at 3.7 µM -4% | [1]; at 11.0 µM -5% | [1]; at 33.0 µM -6% | [1]; at 100.0 µM -1% | [2]; at 1.2 µM 15% | [2]; at 3.7 µM 18% | [2]; at 11.0 µM 27% | [2]; at 33.0 µM 30% | [2]; at 100.0 µM 18% | [3]; at 1.2 µM 0% | [3]; at 3.7 µM 1% | [3]; [16] -8% | [3]; at 11.0 µM 2% | [3]; at 33.0 µM 2% | [3]; [17] 66% | [3]; at 50.0 µM 60.5% | [3]; at 100.0 µM 3% | [4]; at 1.2 µM -1% | [4]; at 3.7 µM -7% | [4]; [16] -26% | [4]; at 11.0 µM -6% | [4]; at 33.0 µM -9% | [4]; [17] 14% | [4]; at 50.0 µM 13.9% | [4]; at 100.0 µM -3% | [5]; at 1.2 µM 0% | [5]; at 3.7 µM -2% | [5]; at 11.0 µM -3% | [5]; at 33.0 µM 0% | [5]; at 100.0 µM 2% | [6]; [16] -27% | [6]; [17] 37% | [6]; at 50.0 µM 67% | [7]; at 1.2 µM -4% | [7]; at 3.7 µM -9% | [7]; at 11.0 µM -6% | [7]; at 33.0 µM -8% | [7]; at 100.0 µM -2% | [8]; [16] -25% | [8]; [17] 58% | [8]; at 50.0 µM 20.1% | [9]; at 1.2 µM 3% | [9]; at 3.7 µM 13% | [9]; [16] -17% | [9]; at 11.0 µM 24% | [9]; at 33.0 µM 21% | [9]; at 50.0 µM 61.3% | [9]; at 100.0 µM 14% | [10]; at 1.2 µM -2% | [10]; at 3.7 µM 0% | [10]; at 11.0 µM -2% | [10]; at 33.0 µM 0% | [10]; at 100.0 µM 1% | [11]; at 1.2 µM -2% | [11]; at 3.7 µM -4% | [11]; at 11.0 µM 0% | [11]; at 33.0 µM -4% | [11]; at 100.0 µM 0% | [12]; at 1.2 µM -2% | [12]; at 3.7 µM -4% | [12]; at 11.0 µM -2% | [12]; at 33.0 µM -2% | [12]; at 100.0 µM 0% | [13]; [16] -16% | [13]; [17] 67% | [13]; at 50.0 µM 21.3% | [14]; at 1.2 µM -5% | [14]; at 3.7 µM -5% | [14]; at 11.0 µM -3% | [14]; at 33.0 µM -16% | [14]; at 100.0 µM -1%

S=C1SCN(CCc2ccccc2)CN1CCc1ccccc1
active: [2]; at 11.0 µM 85% | [2]; at 33.0 µM 92% | [2]; at 100.0 µM 81% | [4]; at 50.0 µM 71.8% | [6]; at 50.0 µM 76.2% | [9]; [17] 72% | [9]; at 50.0 µM 79.1% | [13]; [17] 80%
inactive: [2]; at 1.2 µM 26% | [2]; at 3.7 µM 51% | [15]; at 1.2 µM 1% | [15]; at 3.7 µM 0% | [15]; at 11.0 µM 35% | [15]; at 33.0 µM 42% | [15]; at 100.0 µM 26% | [3]; at 1.2 µM -12% | [3]; at 3.7 µM 5% | [3]; [16] 7% | [3]; at 11.0 µM 50% | [3]; at 33.0 µM 64% | [3]; [17] 38% | [3]; at 50.0 µM 55% | [3]; at 100.0 µM 52% | [4]; at 1.2 µM -3% | [4]; at 3.7 µM 1% | [4]; [16] 24% | [4]; at 11.0 µM 52% | [4]; at 33.0 µM 54% | [4]; [17] 55% | [4]; at 100.0 µM 38% | [5]; at 1.2 µM -20% | [5]; at 3.7 µM -4% | [5]; at 11.0 µM 2% | [5]; at 33.0 µM 34% | [5]; at 100.0 µM 16% | [6]; [16] 9% | [6]; [17] 48% | [7]; at 1.2 µM 3% | [7]; at 3.7 µM 10% | [7]; at 11.0 µM 25% | [7]; at 33.0 µM 45% | [7]; at 100.0 µM 17% | [8]; [16] 12% | [8]; [17] 12% | [8]; at 50.0 µM 22.1% | [9]; at 1.2 µM -2% | [9]; at 3.7 µM 3% | [9]; [16] -4% | [9]; at 11.0 µM 23% | [9]; at 33.0 µM 53% | [9]; at 100.0 µM 42% | [10]; at 1.2 µM 6% | [10]; at 3.7 µM 3% | [10]; at 11.0 µM 53% | [10]; at 33.0 µM 63% | [10]; at 100.0 µM 47% | [11]; at 1.2 µM -3% | [11]; at 3.7 µM -10% | [11]; at 11.0 µM 20% | [11]; at 33.0 µM 40% | [11]; at 100.0 µM 19% | [12]; at 1.2 µM -5% | [12]; at 3.7 µM 16% | [12]; at 11.0 µM 31% | [12]; at 33.0 µM 59% | [12]; at 100.0 µM 48% | [13]; [16] -9% | [13]; at 50.0 µM 58% | [14]; at 1.2 µM 15% | [14]; at 3.7 µM 25% | [14]; at 11.0 µM 47% | [14]; at 33.0 µM 65% | [14]; at 100.0 µM 39%
